Test [1] in a line: ATG_CRE_CIS: Attagene CIS-FACTORIAL HepG2 Assay for human cAMP Responsive Element (CRE) binding protein 3 (AID 2282926). As to conditions: HepG2 CRE cis-reporter, Attagene multiplexed mRNA; actives raise or lower the signal. Put shortly: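 Readout: fluorescently labelled reporter transcripts resolved by capillary electrophoresis after RT-PCR, taken 24 h post-dosing in transfected HepG2. Endogenous transcription factor activity drives each cis-element reporter; gain or loss of signal fitted relative to DMSO control.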

For test [2], the target named is CCAAT/enhancer-binding protein beta (Homo sapiens) (UniProt P17676). The test can be described thus: ATG_C_EBP_CIS: Attagene CIS-FACTORIAL HepG2 Assay for human CCAAT/Enhancer Binding Protein (C/EBP) beta (AID 2282927). The conditions noted are these: HepG2 Attagene cis-factorial transcription factor reporter; actives raise or lower the signal. Put shortly: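 HepG2 transiently transfected with multiplexed reporter units under cis-regulatory promoters reporting endogenous C/EBPb activity. After 24 h exposure, reporter mRNA assayed by RT-PCR, fluorescent labelling, HpaI digestion and capillary electrophoresis; bidirectional fitting versus DMSO.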

Test [3] can be described thus: ATG_DR4_LXR_CIS: Attagene CIS-FACTORIAL HepG2 Assay for human Liver X Receptor (LXR), DR4 submotif (AID 2282929). As to conditions: HepG2 Attagene DR4 cis-reporter, mRNA transcription; actives raise or lower the signal. Put shortly:
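HepG2 cells transiently transfected with cis-promoter-driven multiplexed reporter units (DR4 element) were dosed for 24 h. Reporter mRNA was quantified by RT-PCR, fluorescent primer extension, HpaI digestion and capillary electrophoresis; bidirectional fitting versus DMSO baseline.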

Test [4] can be described thus: ATG_AP_2_CIS: Attagene CIS-FACTORIAL HepG2 Assay for human Activator Protein 2 (AP-2) (AID 2282932). As to conditions: HepG2 AP-2 cis-reporter, Attagene transcription factor profiling; actives raise or lower the signal. In outline:
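Liver-derived HepG2 line, cis-reporter system measuring endogenous factors; 24 h dosing; reporter mRNA detected by fluorescent RT-PCR and capillary electrophoresis.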

Test [5] is described as follows: ATG_BRE_CIS: Attagene CIS-FACTORIAL HepG2 Assay for human Bone Morphogenetic Protein (BMP) Response Element (BRE) (AID 2282933). The conditions noted are these: HepG2 BMP response element reporter, Attagene transcription factor profiling; actives raise or lower the signal. Put shortly: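 Read-out: reporter mRNA induction quantified by RT-PCR and capillary electrophoresis after 24 h chemical exposure of transfected HepG2 cells. Endogenous factor activity on the BMP response element; gain or loss fitted against DMSO baseline.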

The target of test [6] is Transcription factor E2F1 (Homo sapiens) (UniProt Q01094). The test is described as follows: ATG_E2F_CIS: Attagene CIS-FACTORIAL HepG2 Assay for human E2F Transcription Factor 1 (AID 2282935). The conditions noted are these: HepG2 Attagene cis-reporter, E2F reporter RNA transcripts; actives raise or lower the signal. Put shortly:
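Liver-derived HepG2 cells expressing transfected promoter-driven reporter units received test chemical for 24 hours. Signal gains or losses were fitted bidirectionally against DMSO.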

Test [7] in a line: ATG_EGR_CIS: Attagene CIS-FACTORIAL HepG2 Assay for human Early Growth Response 1 (EGR1) (AID 2282938). As to conditions: HepG2 Attagene CIS-FACTORIAL EGR reporter mRNA; actives raise or lower the signal. Put shortly:
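HepG2 cells transiently transfected with cis-promoter-driven multiplexed reporter transcription units; reporter mRNA measured 24 h after compound dosing by RT-PCR, 6-FAM primer extension, HpaI digestion and capillary electrophoresis. Bidirectional fit versus DMSO baseline.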

Test [8] in a line: ATG_M_19_CIS: Attagene CIS-FACTORIAL HepG2 Assay for M19 Transcription Factor (Internal Marker) (AID 2282939). The conditions noted are these: HepG2 Attagene CIS-FACTORIAL M19 internal marker reporter; actives raise or lower the signal. Put shortly: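 Readout: fluorescent reporter-transcript fragments by capillary electrophoresis after RT-PCR. Human HepG2 liver cells carried transfected MRTU constructs reporting endogenous transcription-factor activity; exposure 24 h. Gain or loss of signal fitted relative to DMSO.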

Test [9] is described as follows: ATG_Ets_CIS: Attagene CIS-FACTORIAL HepG2 Assay for human Erythroblast Transformation Specific (ETS) (AID 2282941). As to conditions: HepG2 ETS cis-reporter transcription, actives raise or lower the signal. In outline: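 Multiplexed reporter transcript profiling: HepG2, 24 h treatment, total RNA to cDNA, PCR, 6-FAM labelling, HpaI cut, capillary electrophoresis. Gain- or loss-of-signal fitted against DMSO.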

Test [10] deals with Hepatocyte nuclear factor 3-beta (Homo sapiens) (UniProt Q9Y261). The test can be described thus: ATG_FoxA2_CIS: Attagene CIS-FACTORIAL HepG2 Assay for human Forkhead box A2 (FOXA2) (AID 2282942). The conditions noted are these: HepG2 cis-reporter transcription factor activity, 24 h; actives raise or lower the signal. In outline: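 HepG2 cells transiently transfected with multiple cis-regulated reporter transcription units, dosed for 24 h. Reporter mRNA measured by RT-PCR, 6-FAM labelling, HpaI digestion and capillary electrophoresis; bidirectional fitting against DMSO baseline.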

Test [11] can be described thus: ATG_FoxO_CIS: Attagene CIS-FACTORIAL HepG2 Assay for human Forkhead box O (FoxO) (AID 2282943). As to conditions: HepG2 Attagene cis-reporter, FoxO element, mRNA; actives raise or lower the signal. Put shortly:
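HepG2 cells transiently transfected with cis-element-driven reporter units report endogenous FoxO activity. After 24 h chemical exposure, reporter mRNA quantified by RT-PCR, fluorescent labeling, HpaI digestion and capillary electrophoresis; bidirectional fit versus DMSO.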

Test [12] in a line: ATG_GATA_CIS: Attagene CIS-FACTORIAL HepG2 Assay for human GATA Binding Protein (AID 2282944). As to conditions: HepG2 GATA cis-element reporter, Attagene multiplex mRNA; actives raise or lower the signal. In outline:
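Read-out: fluorescent reporter mRNA fragments resolved by capillary electrophoresis after RT-PCR. Human liver HepG2 cells carried transiently transfected cis-regulated reporter constructs; chemicals incubated 24 h; gain or loss of signal fitted relative to DMSO.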

Test [13] can be described thus: ATG_GLI_CIS: Attagene CIS-FACTORIAL HepG2 Assay for human Zinc Finger Protein GLI1 (AID 2282945). As to conditions: HepG2, Attagene cis-factorial reporter mRNA, GLI element; actives raise or lower the signal. Put shortly:
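Transiently transfected HepG2 cells report endogenous transcription factor activity via cis-element-driven reporter units. After 24 h compound exposure, reporter mRNA was measured by RT-PCR with capillary electrophoresis; bidirectional fitting against DMSO baseline.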

Test [14] can be described thus: ATG_M_06_CIS: Attagene CIS-FACTORIAL HepG2 Assay for M06 Transcription Factor (Internal Marker) (AID 2282950). As to conditions: HepG2 Attagene CIS-FACTORIAL M06 internal marker reporter; actives raise or lower the signal. In outline: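 Terse: HepG2, transient MRTU transfection (FuGene 6), 24 h dosing; total RNA, oligo(dT) RT, PCR, FAM label, HpaI cut, capillary electrophoresis; bidirectional fit vs DMSO baseline; background-control endpoint.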

Test [15] can be described thus: ATG_MRE_CIS: Attagene CIS-FACTORIAL HepG2 Assay for human Metal Responsive Element (MRE) (AID 2282954). The conditions noted are these: HepG2 MRE cis-reporter transcription, Attagene multiplex; actives raise or lower the signal. Put shortly: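 Measured here is mRNA induction from an MRE cis-element reporter in HepG2 after 24 h, quantified by fluorescence of labelled RT-PCR products on capillary electrophoresis; gain- and loss-of-signal fits use DMSO as baseline.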

Test [16] deals with Paired box protein Pax-6 (Homo sapiens) (UniProt P26367). The test is described as follows: ATG_Pax6_CIS: Attagene CIS-FACTORIAL HepG2 Assay for human Paired Box 6 (PAX6) (AID 2282956). As to conditions: HepG2 CIS-FACTORIAL PAX6 reporter transcription, RNA readout; actives raise or lower the signal. In outline:
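Values derive from bidirectional curve fitting of reporter mRNA signal relative to DMSO. HepG2 cells bearing transfected cis-regulated MRTUs were exposed for 24 h; transcripts were read by RT-PCR and capillary electrophoresis.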

A short description of test [17]: ATG_PXRE_CIS: Attagene CIS-FACTORIAL HepG2 Assay for human Pregnane X Receptor Element (PXRE) (AID 2282957). The conditions noted are these: HepG2 Attagene CIS-FACTORIAL PXRE reporter, mRNA; actives raise or lower the signal. Put shortly:
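Read-out: fluorescence of reporter-specific RT-PCR products resolved by capillary electrophoresis, fitted bidirectionally relative to DMSO. Human HepG2 liver cells carried transfected cis-promoter reporter units and were exposed to chemicals for 24 h.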

Test [18] in a line: ATG_Sox_CIS: Attagene CIS-FACTORIAL HepG2 Assay for human SRY-box transcription factor (SOX) (AID 2282960). The conditions noted are these: HepG2 Attagene cis-factorial SOX reporter, mRNA; actives raise or lower the signal. In outline:
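HepG2 cells transiently transfected with cis-element-driven multiple reporter transcription units, dosed 24 h; reporter mRNA measured by RT-PCR, FAM labelling, HpaI digestion and capillary electrophoresis. Bidirectional fit versus DMSO baseline.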

Test [19] deals with Transcription factor Sp1 (Homo sapiens) (UniProt P08047). The test is described as follows: ATG_Sp1_CIS: Attagene CIS-FACTORIAL HepG2 Assay for human Specificity Protein 1 (Sp1) (AID 2282961). As to conditions: HepG2 Sp1 cis-reporter transcription, actives raise or lower the signal. Put shortly: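 HepG2 cells transiently transfected with multiple reporter transcription units driven by cis-regulatory elements; Sp1-responsive reporter mRNA measured 24 h after dosing by RT-PCR and capillary electrophoresis fluorescence, fitted bidirectionally against DMSO baseline.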

The nature of test [20]: ATG_SREBP_CIS: Attagene CIS-FACTORIAL HepG2 Assay for human Sterol Regulatory Element Binding (SREBP) (AID 2282962). As to conditions: HepG2 Attagene cis-factorial SREBP reporter, mRNA; actives raise or lower the signal. In outline: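 Values derive from bidirectional curve fitting with DMSO as baseline. The underlying measurement is reporter mRNA from cis-element-regulated units in transiently transfected HepG2, quantified by RT-PCR and capillary electrophoresis after 24 h exposure.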

The source made the active and inactive calls. Rule for the calls: active = hit-call score of the fitted dose curve at least 0.9, where 1 is the maximum; inactive = score below 0.9.

Sequence of Transcription factor Sp1 (Homo sapiens) (P08047 whole entry, looked up): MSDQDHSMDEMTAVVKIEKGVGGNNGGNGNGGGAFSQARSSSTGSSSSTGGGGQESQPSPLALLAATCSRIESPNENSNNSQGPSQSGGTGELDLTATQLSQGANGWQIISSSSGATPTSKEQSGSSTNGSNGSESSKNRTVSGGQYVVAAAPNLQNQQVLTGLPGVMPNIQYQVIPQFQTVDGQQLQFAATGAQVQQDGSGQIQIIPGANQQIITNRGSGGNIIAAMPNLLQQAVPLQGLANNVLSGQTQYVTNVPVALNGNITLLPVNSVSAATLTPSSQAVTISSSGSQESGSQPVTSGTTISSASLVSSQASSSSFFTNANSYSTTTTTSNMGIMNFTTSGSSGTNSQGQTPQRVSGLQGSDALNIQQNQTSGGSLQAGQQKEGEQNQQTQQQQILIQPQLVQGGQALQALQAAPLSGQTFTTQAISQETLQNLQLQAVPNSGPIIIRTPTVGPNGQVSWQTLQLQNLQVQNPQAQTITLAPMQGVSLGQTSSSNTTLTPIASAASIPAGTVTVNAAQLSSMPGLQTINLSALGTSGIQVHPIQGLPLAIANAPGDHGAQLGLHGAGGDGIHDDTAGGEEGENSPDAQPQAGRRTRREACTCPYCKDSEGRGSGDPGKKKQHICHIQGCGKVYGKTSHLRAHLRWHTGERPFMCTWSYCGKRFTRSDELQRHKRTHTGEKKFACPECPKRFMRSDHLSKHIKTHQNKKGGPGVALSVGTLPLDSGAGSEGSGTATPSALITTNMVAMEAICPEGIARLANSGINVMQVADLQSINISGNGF
Sequence of Transcription factor E2F1 (Homo sapiens) (Q01094 whole entry, looked up): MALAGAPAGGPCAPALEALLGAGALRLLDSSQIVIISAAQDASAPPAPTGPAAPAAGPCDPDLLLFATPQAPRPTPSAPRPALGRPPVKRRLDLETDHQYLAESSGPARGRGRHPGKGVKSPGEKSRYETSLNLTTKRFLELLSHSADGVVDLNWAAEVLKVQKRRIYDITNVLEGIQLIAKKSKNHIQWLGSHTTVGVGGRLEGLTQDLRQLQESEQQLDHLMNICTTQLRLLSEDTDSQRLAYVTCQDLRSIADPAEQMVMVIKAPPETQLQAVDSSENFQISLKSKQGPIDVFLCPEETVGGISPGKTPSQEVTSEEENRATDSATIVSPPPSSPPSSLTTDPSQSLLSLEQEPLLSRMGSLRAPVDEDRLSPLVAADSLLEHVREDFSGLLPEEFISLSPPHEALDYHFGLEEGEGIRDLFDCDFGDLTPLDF
Sequence of CCAAT/enhancer-binding protein beta (Homo sapiens) (P17676 whole entry, looked up): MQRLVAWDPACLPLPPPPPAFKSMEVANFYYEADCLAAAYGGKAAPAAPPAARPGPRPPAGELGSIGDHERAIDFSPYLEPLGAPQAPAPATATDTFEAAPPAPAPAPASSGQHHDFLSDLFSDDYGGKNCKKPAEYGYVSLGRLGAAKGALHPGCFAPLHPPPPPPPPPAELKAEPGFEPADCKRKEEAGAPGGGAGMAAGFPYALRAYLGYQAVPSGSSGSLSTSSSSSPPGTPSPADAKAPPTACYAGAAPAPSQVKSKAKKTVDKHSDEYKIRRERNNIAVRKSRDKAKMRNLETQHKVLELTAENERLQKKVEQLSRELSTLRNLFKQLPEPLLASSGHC
Sequence of Paired box protein Pax-6 (Homo sapiens) (P26367 whole entry, looked up): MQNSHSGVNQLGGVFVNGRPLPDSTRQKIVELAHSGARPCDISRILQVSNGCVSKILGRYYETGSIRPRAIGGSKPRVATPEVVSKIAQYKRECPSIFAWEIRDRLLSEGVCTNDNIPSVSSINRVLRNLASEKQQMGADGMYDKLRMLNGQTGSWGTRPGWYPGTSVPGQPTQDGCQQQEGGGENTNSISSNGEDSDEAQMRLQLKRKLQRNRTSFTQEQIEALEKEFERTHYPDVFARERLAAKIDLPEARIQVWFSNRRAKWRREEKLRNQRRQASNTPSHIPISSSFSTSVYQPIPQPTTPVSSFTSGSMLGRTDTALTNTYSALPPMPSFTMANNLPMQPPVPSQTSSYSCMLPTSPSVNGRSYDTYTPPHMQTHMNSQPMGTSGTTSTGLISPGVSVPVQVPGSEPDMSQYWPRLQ
Sequence of Hepatocyte nuclear factor 3-beta (Homo sapiens) (Q9Y261 whole entry, looked up): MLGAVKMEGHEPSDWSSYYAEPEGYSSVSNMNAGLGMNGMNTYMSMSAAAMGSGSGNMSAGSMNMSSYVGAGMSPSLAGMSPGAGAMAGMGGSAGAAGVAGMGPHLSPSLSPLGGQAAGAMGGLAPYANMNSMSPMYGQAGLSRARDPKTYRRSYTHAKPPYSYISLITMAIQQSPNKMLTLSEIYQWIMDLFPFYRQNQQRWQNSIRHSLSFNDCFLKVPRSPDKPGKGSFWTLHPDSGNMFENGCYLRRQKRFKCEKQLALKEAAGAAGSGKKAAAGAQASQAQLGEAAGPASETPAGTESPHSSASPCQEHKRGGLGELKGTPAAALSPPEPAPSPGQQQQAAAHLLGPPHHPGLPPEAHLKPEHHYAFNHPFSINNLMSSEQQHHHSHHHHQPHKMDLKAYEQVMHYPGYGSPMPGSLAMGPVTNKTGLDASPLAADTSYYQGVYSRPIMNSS

Regarding `O=C(CCl)c1ccccc1`, the AC50 was 8.31 µM (active) in test [1], 21.1 µM (active) in test [3] and 18.9 µM (active) in test [4]. The result in test [2], in test [5], in test [6], in test [7], in [8] and in test [9] was inactive. In addition, the call in test [10], in test [11], in [12], in [13], in test [14] and in test [15] was inactive. Besides, the compound was called inactive in test [16], in [17], in test [18], in test [19] and in test [20].

Turning to `CCOC(=O)COc1ccc(Cl)cc1Cl`, the compound was classed as inactive in test [1], in [2], in [3], in test [4], in test [5] and in test [6]. Besides, the result in test [7], in [8], in test [9], in test [10], in test [11] and in [12] was inactive. Further, the compound was called inactive in [13], in test [14], in test [15], in test [16], in test [17] and in [18]. The call in test [19] and in test [20] was inactive.

`Nc1c(Cl)c(Cl)c(Cl)c(Cl)c1Cl`: the compound was called inactive in test [1], in test [2], in test [3], in test [4], in test [5] and in [6]. The compound was classed as inactive in [7], in test [8], in test [9], in test [10], in [11] and in [12]. For the same compound, the result in test [13], in [14], in test [15], in [16], in [18] and in [19] was inactive. For the same compound, the call in test [20] was inactive. Also, the AC50 in test [17] was 15.4 µM (active).

As to `N#CCNCC#N`, the outcome in test [1], in test [2], in test [3], in test [4], in [5] and in test [6] was inactive. Also, the outcome in test [7], in test [8], in test [9], in test [10], in [11] and in test [12] was inactive. Moreover, the compound was called inactive in test [13], in test [14], in test [15], in test [16], in test [17] and in [18]. The outcome in [19] and in test [20] was inactive.

(Values after PubChem BioAssay (EPA / NIEHS).)
